This is an account of results in the OligoGym collection.
Also: reference of the scale not given here.

The target of one test is GTF2H5. In words: pooled miR-30 sensor sort-seq; sequence = guide strand. The settings on record: shRNA.
For the sequence TTAATTCACCCACTCGCTCCTG, the sensor-assay potency score (higher = more potent) was -0.542.
In turn, AATGATGAACTTCTTCCCCAGG had a sensor-assay potency score (higher = more potent) of -1.25.
Consider TACAGCAGAAACTGCTTCATGG, for which the sensor-assay potency score (higher = more potent) is -0.967.
The sequence TAATTCACCCACTCGCTCCTGG yielded a sensor-assay potency score (higher = more potent) of 0.481.
The sequence ATCAATGTCTTGAATGATGAAC returned a sensor-assay potency score (higher = more potent) of -1.38.

A further test has as its target GUCY2F. The test is described as above. The settings on record: shRNA.
In the case of TAAATTGAATTGTAGATGGTTC, the sensor-assay potency score (higher = more potent) is -0.461.
In turn, TAATGGTCAACACTGCATCATA showed a sensor-assay potency score (higher = more potent) of -1.31.
Turning to TTATAAAGTAAGCAAATCCATT, the sensor-assay potency score (higher = more potent) is -1.1.
On the same count and under the same terms, as for TGAAGAATTGTAACAGTGCTGA, the figure is -0.218.
The same measure, in the same setting: as for TTTCACATCTTGATTTGTCAGT, the figure is -0.489; as for TTCCATTTCCATTTGAATCTGT, 0.512; as for TTGAATTGTAGATGGTTCCAAA, -0.33.
Still for that read-out and setting: as for TTGGTCGTTGTTCTGCAGCCTC, the figure is -0.834; as for TAATATTGGTCTTCTTCCCTTT, -0.067; as for TTGAAGAATTGTAACAGTGCTG, 0.627.
In turn, TAATCTGGAAGCTTACACTGGC showed a sensor-assay potency score (higher = more potent) of 0.71.
Still for that read-out and setting: as for TAGATGGTTCCAAACAACGGTG, the figure is -1.15.

A further test addresses GYG1. Described as above. The settings on record: shRNA.
In turn, TAACCATCAGAGAACACACTGC gave a sensor-assay potency score (higher = more potent) of 0.344.
As to TAACAGACTTTTCTCAACCCAG, the sensor-assay potency score (higher = more potent) was -0.49.
TTGCTCAGAAGCAAGATGCAAC registered a sensor-assay potency score (higher = more potent) of -0.936.
Still for that read-out and setting: for TACAGAACTGAACAAAAGCATT the value was -1.48.
The same measure, in the same setting: for TACTGTGTAAGCGACCAGCAGT the value was -0.399.
Same read-out and setting: for TTAATATCTTGAGTTTCCCTTA the value was -0.312; for TTACATATGAGCAGGTGTCTTT, -0.417.
As to TTGAAGCAGAGGTAAAACGTTG, the sensor-assay potency score (higher = more potent) is -0.811.
Same read-out and setting: as for TCTAGCAACTGTAACAGACTTT, the figure is -0.0429.
Still for that read-out and setting: as for TTTAAGAACTGATACAGCCATC, the figure is -1.1; as for TTACTGTACACAGAAAACTGGT, -0.292.
Still for that read-out and setting: for TTTAATGAAAACCTCTAGCAAC the value was -1.05.

In the next test the target is H2AFZ. Described as above. The note with it: shRNA.
In the case of TAGCAAGTTGCAAGTGACGAGG, the sensor-assay potency score (higher = more potent) is -0.877.
On the same count and under the same terms, for TTTAGGTGTCGATGAATACGGC the value was -0.619.
Regarding TTTGTCTTGGCCTTTCCGGAGT, the sensor-assay potency score (higher = more potent) was -0.897.
The sequence TTAGGTGTCGATGAATACGGCC had a sensor-assay potency score (higher = more potent) of -0.494.
The same measure, in the same setting: for TAAACTTCCAACTTGCTCAAAT the value was -0.831.
Same read-out and setting: for TTTGAAGCCACAGTAACACTTA the value was 0.62.
Consider TTTACCTTTAAGTCTTTTGATG, for which the sensor-assay potency score (higher = more potent) is -0.972.
The sequence TAGATTTTAGGTGTCGATGAAT returned a sensor-assay potency score (higher = more potent) of -1.16.
Sequence TTGAACTTATCCACCAGAGTGG displayed a sensor-assay potency score (higher = more potent) of -0.27.
Still for that read-out and setting: as for TTAAACTTCCAACTTGCTCAAA, the figure is -1; as for ATAATGTCTGTACAAAACCAAA, -1.91.
